Hit rate of the full screen: of about 340,000 compounds, about 280 (0.082%) were called active. The sample holds actives, similar compounds and a random draw of the others, so the mix is not that of the screen. Unmarked numbers belong to inactive results.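 The calls were made as follows: active = percent activation above the mean of all tested compounds plus 3 SD (cut at about 19% in these data); inactive = the rest.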
biological target: cAMP-dependent protein kinase type I-alpha regulatory subunit (Bos taurus) + cAMP-dependent protein kinase catalytic subunit beta (Mus musculus) (UniProt P00514+P68181); test: activators of PKA-R1A holoenzyme, primary screen, biochemical, fluorescence polarization, Cy5-IP20, bovine R1A, mouse PKAc (AID 504707); settings: PKA-R1A dissociation, at 11.4 µM, stronger effect = higher value, scaled: DMSO 0%, 113 µM cGMP 100%;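 also: higher means more PKAc released from R1A so a rise in polarization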

Row | Structure (SMILES) | activation
1 | CCc1nc2c(=O)[nH]cnc2o1 | 12.2%
2 | CN(Cc1c(F)cccc1Cl)C(=O)COC(=O)Cn1cnc2ccccc2c1=O | 0.6%
3 | CCC(Oc1ccccc1C)C(=O)Nc1ccc(S(=O)(=O)Nc2cc(C)on2)cc1 (stereo not drawn) | 20.4% (active)
4 | Cc1ccc(C=O)c([B-](F)(F)F)c1 | -6.39%
5 | c1ccc2c(c1)nnn2-c1ccncc1 | -12.8%
6 | O=C(NN=Cc1ccc2c(c1)CCC2)c1ccccc1O | 10.6%
7 | NC1=CC(=O)C(=O)c2cccnc21 | 0.52%
8 | NC(CSC(c1ccccc1)(c1ccccc1)c1ccc(-c2ccccc2)cc1)C(=O)O (stereo not drawn) | -6.56%
9 | O=C1[C@H]2[C@@H](c3ccc(C(F)(F)F)cc3)N[C@]3(CCCN(Cc4ccc(Br)cc4)C3=O)[C@H]2C(=O)N1Cc1ccccc1 | -1.26%
10 | COc1ccc(NC(=O)COC(=O)C2COc3ccccc3O2)cc1 (stereo not drawn) | 11.1%
11 | CC1=C(C(=O)N(C)C)CC(CC(=O)NCCc2ccccn2)C(=O)N1CCC1=CCCCC1 (stereo not drawn) | 3.98%
12 | O=C(CN1C(=O)NC2(CCc3ccccc32)C1=O)NC1CCCCC1 (stereo not drawn) | -0.6%
13 | Cc1ccc(CCNC(=O)c2ccc3nc4ccccc4c(=O)n3c2)cc1 | 1.64%
14 | CC1(c2cccc(Br)c2)NC(=O)N(CC(=O)NCCC2=CCCCC2)C1=O (stereo not drawn) | -3.47%
15 | Cc1ccc(-c2ccc(CN3C(C(C)C)C(=O)N(Cc4cn(CCC5OCCO5)nn4)CCS3(=O)=O)cc2)cc1 (stereo not drawn) | -8.79%
16 | O=C(CN1CCN(S(=O)(=O)c2ccc(Cl)s2)CC1)NCc1ccc(Cl)cc1 | 6.31%
17 | COCCn1c(SCC(=O)Nc2ccc(F)cc2F)nc2c(c1=O)SCC2 | -3.58%
18 | Cc1ccc(C(=O)O)cc1-c1ccc(/C=C2\SC(=O)N(CC(=O)Nc3ccc4c(c3)OCO4)C2=O)o1 | 0.69%
19 | CCc1cc(C(=O)N(CC)CC(=O)Nc2c(F)cccc2F)sc1C | 2.41%
20 | CSc1ncnc2c1ncn2CCCNCc1ccco1 | -1.79%
21 | Cc1ccc(NC(=O)COC(=O)CN2CCSC2=O)cc1F | -5.13%

Row | Structure (SMILES) | activation
22 | O=C(c1ccc(N2CCCC2=O)cc1)N1CCN(c2ccc(C(F)(F)F)cc2[N+](=O)[O-])CC1 | 0.5%
23 | Cc1ccccc1N1CC(C(=O)Nc2nnc(SCCC3OCCO3)s2)CC1=O (stereo not drawn) | -0.56%
24 | C[C@H]1CN([C@@H](C)CO)C(=O)c2cc(-c3ccccc3F)cnc2O[C@H]1CN(C)C(=O)C1CCOCC1 | -7.74%
25 | COc1ccc(S(=O)(=O)N2CCC(C(=O)NCCC(=O)NCCc3cccc(F)c3)CC2)cc1 | -4.12%
26 | C#Cc1cc(N2CCN(C(=O)c3ccoc3)CC2)n2nc(-c3cccc(Cl)c3)cc2n1 | -0.28%
27 | C[C@@H]1CN([C@H](C)CO)C(=O)CCCn2cc(nn2)CO[C@H]1CN(C)S(C)(=O)=O | -6.01%
28 | O=C(O)C1=C(C(=O)O)C2CCC1C2 | 7.53%
29 | COCOCCn1cc(CN2CCS(=O)(=O)N(Cc3ccc(-c4ccccc4)cc3)C(CC(C)C)C2=O)nn1 (stereo not drawn) | -7.1%
30 | C[C@H](CO)N1C[C@H](C)[C@@H](CN(C)C(=O)c2cccc(F)c2)Oc2cc(-c3cncnc3)ccc2S1(=O)=O | 0.35%
31 | COc1ccc(S(=O)(=O)N(C)C[C@H]2OCc3cnnn3CCCC(=O)N([C@H](C)CO)C[C@H]2C)cc1 | 9.03%
32 | CC1CCCC(NC(=O)COC(=O)c2ccccc2C(=O)N(C)C2CCCCC2)C1C (stereo not drawn) | 4.19%
33 | CC(Sc1ccc(S(=O)(=O)N2CCN(C)CC2)cn1)C(=O)NC1CCCC(C)C1C (stereo not drawn) | 1.21%
34 | COc1ccc(CN2C(=O)C(CC(=O)NC3CCCCC3)CC(C(=O)N3CCOCC3)=C2C)cc1 (stereo not drawn) | 1.08%
35 | CCN(c1ccc(NC(=O)COC(=O)CCc2nc3ccccc3n2-c2ccccc2)cc1)C(C)C | -8.81%
36 | CCS(=O)(=O)N1Cc2ccccc2CC1C(=O)Nc1nc2ccc(F)cc2s1 (stereo not drawn) | 5.39%
37 | O=C1c2ccccc2-c2ccccc2NC1O (stereo not drawn) | 10.3%
38 | COc1cccc(NC(=O)N(C)C[C@@H]2Oc3ncc(Br)cc3C(=O)N([C@@H](C)CO)C[C@H]2C)c1 | -5.28%
39 | Cc1ccc([C@H]2N[C@]3(CCCN(Cc4ccccc4)C3=O)[C@H]3C(=O)N(Cc4ccccc4)C(=O)[C@@H]23)cc1 | 3.96%
40 | CCn1c(SCC(=O)N(C)C2CCS(=O)(=O)C2)nnc1-c1cccs1 (stereo not drawn) | 0.15%
41 | CCOC(=O)C1(O)CC(C)=NN1C(=O)c1cccc(Br)c1 (stereo not drawn) | -8.67%
42 | O=[N+]([O-])c1ccc(C(S(=O)(=O)Cc2ccccc2)S(=O)(=O)Cc2ccccc2)cc1 | 4.44%

Row | Structure (SMILES) | activation
43 | O=C(C[C@H]1C[C@@H]2c3cc(NC(=O)C4CCC4)ccc3O[C@@H]2[C@H](CO)O1)NC1CCCCC1 | -5.02%
44 | COc1ccc(NC(=O)C[C@H]2C(=O)N(CCc3ccccc3)C[C@@H]2C)cc1 | -0.95%
45 | CC1CCC2(CC1)NC(=O)N(CC(=O)NCc1ccco1)C2=O (stereo not drawn) | -3.37%
46 | COc1cc2ccc(C(C)=O)c(O)c2cc1OC | 4.58%
47 | O=C(CSc1ccc(Cl)cc1)NC1CC1 | -0.65%
48 | COC(=O)C[C@H]1C[C@@H]2c3cc(NC(=O)Nc4ccccc4)ccc3O[C@@H]2[C@@H](CO)O1 | 1.1%
49 | COc1ccc2c(c1)CCCO[C@]21O[C@H](CCO)C[C@H](O)[C@H]1O | -17.7%
50 | CC(=O)Nc1ccc2c3c(ccc([N+](=O)[O-])c13)CC2 | 1.42%
51 | CN1CCN(S(=O)(=O)c2cccc(C(=O)Nc3sccc3C#N)c2)CC1 | -12.1%
52 | CCOC(=O)c1cnc(SC)nc1Sc1ccc(Cl)cc1Cl | -0.11%
53 | CCCNC(=O)C1CC(=O)N(c2ccc(OCc3ccccc3)cc2)C1 (stereo not drawn) | 3.3%
54 | CCOc1cc(C(=O)Nc2ccc(S(=O)(=O)Nc3cnc4ccccc4n3)cc2)cc(OCC)c1OCC | -1.58%
55 | COc1ccc(N)cc1NC(=O)CN1CCOCC1 | 8.37%
56 | CCN(C(=O)C1CCCN(c2nc(-c3ccc(OC)cc3)no2)C1)c1ccc(OC)cc1 (stereo not drawn) | -6.29%
57 | Cn1ncc2c(NNC(=O)Cc3cccc4ccccc34)ncnc21 | -20.9%
58 | CC(C)CC1C(=O)N(Cc2cn(CC3CCCCC3)nn2)CCS(=O)(=O)N1Cc1ccc(-c2ccc(Cl)cc2)cc1 (stereo not drawn) | -4.01%
59 | CC(C)n1ncc2c(C(=O)N3CCN(Cc4cccs4)CC3)cc(C3CC3)nc21 | 1.11%
60 | Cc1cccc(S(=O)(=O)N(C)C[C@@H]2OCc3cnnn3CCCC(=O)N([C@H](C)CO)C[C@@H]2C)c1 | 1.99%
61 | Cc1ccc(S(=O)(=O)N2C[C@H]3C(=O)C[C@@H](c4cccc5ccccc45)N(S(=O)(=O)c4ccc(C)cc4)[C@H]3C[C@H]2c2ccc(Cl)cc2)cc1 | 1.48%
62 | Cc1ccc(S(=O)(=O)N(CCc2ccccc2)c2ccc3c(c2)C2CC3CCN2C(=O)OCc2ccccc2)cc1 (stereo not drawn) | -0.4%
63 | N#CCCC(C#N)(c1cccnc1)N1CCOCC1 (stereo not drawn) | 9.19%

Row | Structure (SMILES) | activation
64 | CC(=O)Nc1ccc(SCC(=O)NC(=O)c2ccc(Cl)cc2)cc1 | 2.13%
65 | CCCn1nnnc1NCc1ccc(OC)cc1 | -2.85%
66 | Cc1ccc(S(=O)(=O)N2CCOCC2)cc1NC(=O)c1ccncc1 | -4.48%
67 | COc1ccc(NC(=O)N(C)C[C@@H]2OCc3cn(nn3)CCCC(=O)N([C@H](C)CO)C[C@H]2C)c(OC)c1 | 1.93%
68 | C[C@@H]1CCCCO[C@H](CN(C)Cc2ccccc2)[C@@H](C)CN([C@H](C)CO)C(=O)c2cc(NS(=O)(=O)c3ccc(Cl)cc3)ccc2O1 | -4.59%
69 | Cc1ccc([C@H]2C[C@H](O)[C@@H](n3cc(COC(=O)c4ccccc4)nn3)CN2CC2CCCCC2)cc1 | -14.8%
70 | Cc1ccc2nc3c(cc(C(=O)NCCc4ccccc4)c(=N)n3CC3CCCO3)c(=O)n2c1 (stereo not drawn) | 20.5% (active)
71 | Cc1ccc(Cc2c(-c3ccccc3)nc3ccc(Cl)cn23)cc1 | -1.62%
72 | CNC(=O)C[C@H]1C(=O)N(c2ccc(OC)cc2)C[C@@H]1Cc1ccccc1 | -2.17%
73 | CCOC(=O)c1nc(-c2ccc3c(c2)OCO3)[nH]c1C | -2.48%
74 | O[C@@H]1C[C@H](c2ccccc2)N(Cc2cccs2)C[C@H]1n1cc(C2CC2)nn1 | 8.01%
75 | Cc1ccn(CC(=O)NC2CCCN(Cc3ccccc3F)C2)n1 (stereo not drawn) | 3.67%
76 | CCN(CC)C(=O)C1=C(C)N(Cc2ccccc2)C(=O)C(CC(=O)NC(c2ccccc2)c2ccccc2)C1 (stereo not drawn) | -7.55%
77 | O=C(COc1ccc(Br)cc1)OCC(=O)c1ccc[nH]1 | -8.33%
78 | OCC1OC(n2cnc3c(N4CCCC4)ncnc32)C(O)C1O (stereo not drawn) | 2.45%
79 | CC1CN(C(=O)c2cccc(NS(=O)(=O)c3ccc(Br)cc3)c2)CC(C)O1 (stereo not drawn) | -7.05%
80 | CC(=NNC(N)=O)C1CC2CCC1CC2 (stereo not drawn) | -3.74%
81 | CCc1ccccc1OCC(=O)Nc1nnc(C2CC2)s1 | 8.59%
82 | COc1ccc(-c2ccc(CN3C(C(C)C)C(=O)N(Cc4cn(CC5CCCCC5)nn4)CCS3(=O)=O)cc2)cn1 (stereo not drawn) | 6.26%
83 | CC1=C(C(=O)N2CCOCC2)CC(CC(=O)NCCN2CCOCC2)C(=O)N1CCC1=CCCCC1 (stereo not drawn) | -5.53%

Reference: PubChem BioAssay AID504707 (The Scripps Research Institute Molecular Screening Center, 2011)
